uPA surface inh: cell surface uPA generation inhibition. 330,000 tested, 0.31% active. Potency, µM (top dose mostly 38.3 µM), inactives show at the highest dose activity change, negative = inhibition, hits mostly inhibitors. cell surface uPA generation assay, qHTS; active = well fitted inhibition curve with a large enough effect; inconclusive = small, poorly fitted or top-dose-only effect; inactive = no such curve, though single readings can be large or run the other way; tested in mouse RAW 264.7 cells; note: potency is the fitted concentration of half-maximal effect; % is set by controls: 0 for no effect and ±100 for the full control effect; nearly all actives have a fitted effect of over 55% in size
ClpP mod: qHTS Assay for Activators of ClpP. ATP-dependent Clp protease proteolytic subunit (Bacillus subtilis (strain 168)), P80244. purified B. subtilis ClpP, FRET peptide cleavage, 20 min. Potency, µM (doses to about 57.5 µM), without a hit: at the highest dose activity change, negative = active. 340,000 tested, 1.9% active. AID 651965, 2013; active = well fitted falling curve with a large enough effect; inconclusive = small, poorly fitted or top-dose-only effect; inactive = no such curve, though single readings can be large or run the other way; note: potency is the fitted concentration of half-maximal effect; the source files actives as falling curves though it sought activators and does not explain the sign; nearly all actives have a fitted effect of over 65% in size
Target sequence (P80244 whole entry, looked up): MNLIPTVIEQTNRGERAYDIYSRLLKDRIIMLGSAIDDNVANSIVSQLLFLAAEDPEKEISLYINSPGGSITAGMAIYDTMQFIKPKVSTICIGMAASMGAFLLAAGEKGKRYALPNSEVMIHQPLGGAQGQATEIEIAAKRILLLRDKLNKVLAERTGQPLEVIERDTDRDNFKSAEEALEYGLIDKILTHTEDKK
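FRET quenching reversal measured ClpP activation: 10 microg/mL B. subtilis ClpP at pH 8 with the FRET-FV decapeptide, read at 430 nm after 320 nm excitation. The 20-min minus 0-min signal was scaled between DMSO/no-enzyme wells and ADEP (5.8 microM final).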
TCR activator: activators of T cell receptors; primary human leukocytes, anti-CD3, IL-2 HTRF, 48 h; Potency, µM (titrated, usually from 9.22 µM), for the others: at the top dose activation of IL-2 secretion, actives largely listed as activators; 330,000 tested, under 10 active; AID 504894; note: % of control where 0% means no effect
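IL-2 release read by HTRF sandwich (Eu cryptate donor, d2 acceptor, 665 nm emission) after 48 hr exposure of primary human leukocytes to compound together with anti-CD3 beads in the absence of co-stimulatory signals.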
Sfp PPTase inh: blocks B. subtilis Sfp PPTase activity; Biochemical Sfp PPTase activity, qHTS; Potency, µM, without a hit: largest response in the series, negative = inhibition, hits mostly inhibitors; 310,000 tested, 3.5% active;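 note: the enzyme is Sfp with the accession as filed and its product quenches rhodamine fluorescence; potency is the fitted concentration of half-maximal effect; 0% = enzyme reaction without inhibitor and -100% = no enzyme wells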
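Fluorescence-quenching assay: 15 nM Sfp-PPTase preincubated 15 min at room temperature with compound, then 5 uM rhodamine-CoA and 12.5 uM BHQ-2-labelled YbbR peptide added. Fluorescence (ex 525/em 598 nm) read at start and after 30 min; difference gives rate.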
An asterisk follows results filed as active; ? = inconclusive; nt = no result given; [ ] = dose if it differs, or a comment. A selection: hits, their analogues and other compounds. The true share with any hit is near 4.2%. Unless noted, calls come from the whole dose curve; as a rule, active = well fitted curve in the direction sought with a large enough effect; inconclusive = small, poorly fitted or top-dose-only effect, or another doubt; inactive = no such curve, though single readings can be large; an effect the other way counts as inactive or inconclusive.

SMILES	uPA surface inh	ClpP mod	TCR activator	Sfp PPTase inh
CCOC(=O)C1CCN(C(=O)Cn2ncc3c([nH]c4ccccc43)c2=O)CC1	1.0%	-23.3%	13.8%	2.2%
CCOC(=O)N1CCN(Cc2ccc(O)c3ncccc23)CC1	-2.5%	nt	-1.2%	23.6%
COc1ccc(S(=O)(=O)N2CCOCC2)cc1NC(=O)c1ccc(=O)[nH]c1	1.7%	0.5%	1.9%	nt
CCCCn1c(SCC(=O)c2ccccc2)nc2sc3c(c2c1=O)CCCC3	nt	0.3%	nt	nt
O=C(NCCCO)c1ccc2nc(-c3ccco3)c(-c3ccco3)nc2c1	-8.2%	-13.5%	nt	10µM*
CC(C)(C)C(=O)Nc1ccc(/C=C/C(=O)c2ccco2)cc1	-8.1%	-0.6%	-0.2%	-1.4%
COc1cc(Cn2c(=O)oc3ccc(C)cc32)ccc1OCCC(C)C	nt	-1.3%	nt	nt
CNc1ccccc(-c2ccc3ccccc3n2)c1=O	-10.0%	0.7%	-0.7%[46.1 µM]	56.2µM*
Cc1ccc(CSc2ccc(-c3ccco3)nn2)cc1	-1.9%	-1.2%	3.4%[46.1 µM]	28.2µM*
COCCn1nnnc1C(c1cc2cccc(C)c2[nH]c1=O)N1CCN(c2ccccc2F)CC1 (centres undefined)	1.4%	-7.9%	-4.1%	14.1µM*
CCOc1ccccc1C(=O)Nc1cccc2ccc(C)nc12	nt	31.6µM*	nt	nt
Cc1cccc(N2CCN(c3ccc4cc(S(=O)(=O)N5CCC(C)CC5)ccc4n3)CC2)c1C	nt	-8.5%	nt	nt
Fc1ccc(C(NCCc2ccc(Cl)cc2)c2nnc(-c3ccccc3Cl)o2)cc1 (centres undefined)	nt	-1.1%	nt	nt
COc1cc(OC)c(N(C)C(=O)Cn2ncc3c(=O)oc4ccccc4c32)cc1Cl	nt	-1.9%	nt	nt
Cc1cccn2c(=O)c3cc(C#N)c(=O)n(Cc4cccnc4)c3nc12	2.1%	2.82µM*	2.2%	-3.4%
CCC1Sc2ccccc2N(CC(=O)NCc2ccc(C)cc2)C1=O (centres undefined)	nt	-0.4%	nt	nt
Cn1c(=O)[nH]c(=O)c2c1[nH]c(=S)n2CCCc1ccccc1	3.3%	nt	-9.8%	14.1µM*
O=C1Nc2ccccc2OCc2c1cccc2[N+](=O)[O-]	-5.0%	nt	1.3%	17.0%
Cc1ccc(-c2cc(C(=O)N3CCN(c4ccccc4)CC3)c3ccccc3n2)cc1C	nt	-18.4%	nt	nt
COc1ccccc1C(=O)N1CCC(N2CCN(c3ccccc3OC)CC2)CC1	1.5%	0.1%	3.4%	89.1µM*
CCOc1ccc(C(=O)c2ccc(O)c(O)c2O)cc1	nt	nt	nt	50.1µM*
Nc1c(C(=O)NCc2ccc3c(c2)OCO3)c2nc3ccccc3nc2n1CCCN1CCOCC1	?	?	-3.0%	?
Cc1c(CCOC(=O)CC23CC4CC(CC(C4)C2)C3)sc[n+]1CC(=O)c1ccccc1	?	0.9%	13.3%	79.4µM*
CCOC(=O)CSc1nnc(-c2ccccc2NC(=O)c2ccccc2)o1	-1.4%	-25.2%	-0.4%	-2.0%
COC(=O)c1cc(OC)c(OC)cc1NC(=O)CCC1CCCC1	4.5%	31.6µM*	-0.1%	-2.6%
SMILES	uPA surface inh	ClpP mod	TCR activator	Sfp PPTase inh
CCOc1ccccc1C1C(C(=O)Nc2ccccc2)=C(C)Nc2nc(-c3ccccc3)nn21 (centres undefined)	nt	-7.4%	nt	nt
COc1ccc(/C=C/C(=O)Nc2ccc(-n3nncc3-c3ccc(OC)c(OC)c3)cc2)cc1OC	-15.4%	25.1µM*	-4.9%[46.1 µM]	4.3%
CCCCCC1CC(CC/C(C)=N/NC(N)=O)C(=O)O1 (centres undefined)	-2.2%	?	-0.2%	15.8%
Cc1cc(Nc2ccccc2C)n2nc(Cc3ccc(Cl)cc3)nc2n1	nt	1.0%	nt	nt
CCc1ccc(S(=O)(=O)c2nnn3c2nc(NCc2cccs2)c2sccc23)cc1	nt	28.2µM*	nt	nt
N#Cc1ncc(-c2ccc3c(c2)OCCOCCOCCOCCO3)nc1C#N	-7.4%	1.5%	2.2%[46.1 µM]	10.2%
OCCOCCNc1ncnc2c1cnn2-c1ccccc1	-5.2%	?	2.5%	20.4%
CCOC(=S)NC(=O)c1sc2ccccc2c1Cl	nt	6.6%	-3.8%	44.7µM*
CN(C)C(CNC(=O)C1CC(=O)N(c2cccc(C(F)(F)F)c2)C1)c1ccccc1 (centres undefined)	nt	-4.2%	nt	nt
COc1ccc(N2C(=O)c3ccccc3C2=O)cc1	-2.6%	nt	5.6%	11.7%
Cc1ccc(Sc2c(C)nn(C(=O)COc3ccccc3Br)c2C)cc1	nt	-1.9%	nt	nt
Cc1ccc(NC(=S)N(Cc2ccc(Cl)cc2)Cc2ccc(C(=O)O)cc2)cc1Cl	-4.6%	-0.5%	-7.6%	-7.8%
COc1ccc2c(c1)OCC1=C2CCC2(C)C(=O)CC=C12 (centres undefined)	nt	nt	nt	20µM*
O=C1CCNc2cc3ccccc3cc21	-0.7%	28.2µM*	1.2%	13.7%
N#C/C(=C/c1ccco1)C(N)=S	1.3%	nt	-1.0%	10µM*
OCCN(Cc1ccccc1)Cc1ccccc1Cl	nt	0.3%	nt	28.2µM*
Cc1cc(C)nc(NCCO)n1	1.8%	nt	3.6%	-1.8%
Cc1ccccc1Nc1nc(N)nc(COC(=O)c2ccco2)n1	-1.5%	1.6%	-68.8%	nt
c1ccc(-c2nc3nc4ccccc4nc3n2Cc2ccco2)cc1	-2.0%	-24.2%	0.4%	10µM*
CC(=O)c1cc(-c2ccccc2)n(CC(=O)N2CCN(C3CCCC3)CC2)c1C	0.0%	31.6µM*	6.4%	-3.3%
CCOc1ccc(CCNC(=O)/C=C/c2ccco2)cc1OCC	?	-0.2%	4.4%	-28.6%
O=C(NC(=S)NC12CC3CC(CC(C3)C1)C2)c1ccc(F)cc1	5.9%	-7.4%	-2.7%	nt
COc1ccccc1-c1nccc(NCc2cnc(C)cn2)n1	nt	nt	nt	50.1µM*
O=C(COc1ccccc1Cl)Nc1cc(-c2ccccc2F)nn1-c1ccccc1	nt	0.7%	nt	nt
COCCOCC(O)CN1CCN(c2ccc(C)cc2)CC1 (centres undefined)	3.0%	-0.7%	-21.5%	79.4µM*
CC1(C(O)(C#CC[N+]2(C)CCCCC2)c2ccccc2)CCCC1 (centres undefined)	3.4%	nt	4.4%	8.0%
CCN(CC(=O)Nc1ccccc1C(F)(F)F)C(=O)c1ccc(NC(=O)c2cccs2)cc1	nt	-0.1%	nt	nt
CCOC(=O)c1cc2c(=O)n3ccccc3nc2n(Cc2ccco2)c1=NC(=O)c1ccccc1OCC	4.6%	nt	-25.1%	44.7µM*
COc1ccc(Nc2nc(N3CCN(S(C)(=O)=O)CC3)nc3ccccc23)c(OC)c1	-0.3%	nt	-2.3%	7.7%

High-throughput results: PubChem, National Center for Advancing Translational Sciences (NCATS)
